TIM10 inh: growth inhibitors of isogenic TIM10 control yeast, primary screen, counter-screen for tim10-1 yeast inhibitor project, luminescence, uHTS | inhibition, % at 10 µM | AID 463195, 2010 | actives 1.4% (n = 330,000) | S. cerevisiae TIM10 strain growth, BacTiter-Glo luminescence, 24 h;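 active = inhibition of 40% or more at the single tested concentration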;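 also: wild-type TIM10 isogenic control strain grown at permissive 25 °C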
MPTP inh: mitochondrial permeability transition pore inhibitors, primary screen, biochemical, isolated mouse mitochondria, absorbance; Ca2+ swelling absorbance, 30 min; inhibition, % at 10 µM; actives 1.4% (n = 360,000); AID 602449, 2012;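 active = inhibition of 50% or more, scaled per plate between neutral and stimulator controls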
tim23-1 inh: growth inhibitors of tim23-1 mutant yeast, primary screen, luminescence, uHTS; AID 463212, 2010; inhibition, % at 20 µM; S. cerevisiae tim23-1 growth, BacTiter-Glo luminescence, 24 h; actives 1.3% (n = 330,000);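 active = growth inhibition of the mutant yeast at or above 50%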;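 also: temperature-sensitive mutant grown at 25 °C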
Mdm2-MdmX inh: inhibitors of human Mdm2-MdmX association, primary screen, cell-based, luminescence, split luciferase, SaOS-2, uHTS; actives 3% (n = 330,000); Protein Mdm4 (Homo sapiens) + E3 ubiquitin-protein ligase Mdm2 (Homo sapiens), …; AID 485346, 2010; inhibition, % at 8 µM; SaOS-2 split-luciferase Mdm2/MdmX complementation;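 active = inhibition of at least 50% at 8 µM in the primary screen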
tim10-1 inh: growth inhibitors of tim10-1 mutant yeast, primary screen, luminescence, uHTS. AID 463190, 2010. inhibition, % at 20 µM. actives 2.2% (n = 330,000). S. cerevisiae tim10-1 ts strain growth, BacTiter-Glo, 24 h;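 active = inhibition of at least 40%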;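 also: mutant grown at 25 °C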
tim10-1 confirm: growth inhibitors of tim10-1 mutant yeast, confirmation, single concentration, luminescence, S. cerevisiae; S. cerevisiae tim10-1 ts strain growth, BacTiter-Glo, 24 h; inhibition, % at 20 µM; AID 463213, 2010; shares compounds with tim10-1 inh; actives 56% (n = 7,400);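 active = inhibition of yeast growth at or above a set limit in either of two repeat tests at 20 µM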;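 also: tim10-1 mutant grown at permissive 25 °C to find synthetic lethal compounds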
TIM10 conf: growth inhibitors of wild-type TIM10 yeast, confirmation, counter-screen for tim10-1 synthetic lethality project, single concentration, luminescence, S. cerevisiae. shares compounds with TIM10 inh. S. cerevisiae tim10 strain growth, BacTiter-Glo luminescence, 24 h. inhibition, % at 10 µM. actives 63% (n = 4,600);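 active = inhibition of yeast growth at or above a set limit in either of two replicates at 10 µM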; also: this counterscreen used the strain with wild-type TIM10
tim23-1 confirm: tim23-1 mutant yeast growth inhibitors, confirmation, luminescence, single concentration | shares compounds with tim23-1 inh | S. cerevisiae tim23-1 growth, BacTiter-Glo luminescence, 24 h | inhibition, % at 20 µM | actives 83% (n = 4,400);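 active = inhibition above about 39% in either of two replicate wells at 20 µM, limit read from the data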;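 also: temperature-sensitive tim23-1 mutant grown at 25 °C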
Hits are given with their value; . = inactive; / = not tested or not shown. A selection: hits, their analogues and other compounds. The true share with any hit is near 6.3%.

SMILES	TIM10 inh	MPTP inh	tim23-1 inh	Mdm2-MdmX inh	tim10-1 inh	tim10-1 confirm	TIM10 conf	tim23-1 confirm
COc1ccc(/C(N)=N/OC(=O)c2cccc([N+](=O)[O-])c2)cc1	.	.	66.2	.	42.1	54.0	/	73.9
Oc1ccc(/C=C/c2nc(-c3ccccc3O)n(-c3ccccc3)n2)cc1	.	.	59	.	60	51	/	64
Cc1ccc(F)cc1C(=O)N1CCCC(C)(C(=O)NS(=O)(=O)C2CC2)C1 (stereo unspecified)	/	.	/	/	/	/	/	/
CCOC(=O)C1=C(N)OC2=C(C(=O)CC(C)(C)C2)C1C1CCCCC1 (stereo unspecified)	.	.	56	.	45	34	/	46
Cc1ccc(C(=O)/C=C/c2ccc(-c3ccc(C)cc3)o2)cc1	57	.	60	.	63	64	66	76
CNCCNC[C@H](Cc1cccc2ccccc12)NCCc1ccccc1	.	.	.	.	.	/	/	/
CCC(c1nnnn1-c1ccc2c(c1)OCCO2)N1CCN(c2cccc(C)c2C)CC1 (stereo unspecified)	/	.	/	/	/	/	/	/
CCOC(=O)[C@]12CCC=C1N(CCC1=CCCCC1)C(=O)[C@H](CC(=O)N1CCSCC1)C2	/	.	/	/	/	/	/	/
COc1cccc(C(=O)O/N=C(\N)c2ccc(C)cc2)c1	71.7	.	69.4	.	56.6	41.2	82.2	70.6
CCOc1cccc(CNc2ccc(O)cc2)c1OCc1ccc(Cl)cc1	.	.	60	.	43	32	/	59
COc1ccc(/C=N\NC(=S)SCN2C(=O)C3CCC(C)(C2=O)C3(C)C)cc1 (stereo unspecified)	52	.	52	.	49	40	.	51
Cc1cc2cc(CCNC(=O)c3ccc(C)c([N+](=O)[O-])c3)c(=O)[nH]c2cc1C	.	.	.	.	.	/	/	/
CCOc1ccc(NCc2nnc(SCc3ccc(Cl)cc3)n2-c2ccccc2)cc1	47	.	52	.	46	42	.	56
CN(C)c1ccc(/C=N\NC(=S)SCN2C(=O)C3CCC(C)(C2=O)C3(C)C)cc1 (stereo unspecified)	53	.	53	.	61	52	.	47
CC1=CC(=NOC(=O)c2cccc([N+](=O)[O-])c2)C=C(C)C1=O	.	.	57.3	.	45.0	35.7	/	64.2
Cc1ccc(S(=O)(=O)CNC(=S)c2ccc3ccccc3c2)cc1	.	.	53	.	43	.	/	50
O=C(NC(=S)N1CCc2ccccc21)c1ccc(Br)o1	67	.	64	.	62	56	57	66
COc1ccc(Br)cc1C(=O)NC(=S)Nc1ccc(CN2CCOCC2)cc1	.	.	51	.	55	.	/	57
CC1(C)CC(=O)c2cnc(N3CCc4ccccc4C3)nc2C1	.	.	71	.	55	53	/	52
CC(=O)Nc1cccc(-c2ccnc3c2CC(C)(C(=O)Nc2cccnc2)O3)c1 (stereo unspecified)	/	.	/	/	/	/	/	/
CC1(Oc2ccccc2)CCN(Cc2csc3ccccc23)C1 (stereo unspecified)	/	.	/	/	/	/	/	/
COCCN1C(=O)CCC1(C)c1nnnn1Cc1ccccc1 (stereo unspecified)	/	.	/	/	/	/	/	/
CCOC(=O)c1c(NC(=O)c2ccc(C)cc2)sc2c1CC(C)(C)OC2	.	.	.	.	.	/	/	/
S=c1[nH]nc(C2CCCCC2)n1/N=C/c1ccccc1Cl	.	.	64	.	58	29	/	61
CC1CCc2sc3nc(NCc4ccco4)n4ncnc4c3c2C1 (stereo unspecified)	.	.	51	.	41	35	/	56
SMILES	TIM10 inh	MPTP inh	tim23-1 inh	Mdm2-MdmX inh	tim10-1 inh	tim10-1 confirm	TIM10 conf	tim23-1 confirm
CC(=O)O/N=C(/c1nonc1N)N1CCN(c2ccc([N+](=O)[O-])cc2Cl)CC1	75	.	63	.	62	67	85	75
C=CCn1c(=O)/c(=C/c2ccc(Cl)cc2)s/c1=C(/C#N)c1nnc2n1CCCCC2	49	.	63	.	57	33	44	58
O=C(O)c1nnn(-c2ccc(F)cc2F)c1-c1ccccc1	.	.	.	.	.	/	/	/
CCOC(=O)c1c(N)sc2c(O)c(Br)ccc12	53	.	52	.	50	50	47	.
Cc1c(C(=O)Nc2ccc(F)cc2)oc2ccc(S(=O)(=O)N3CCC4(CC3)OCCO4)cc12	.	.	.	.	.	/	/	/
OC(c1ccc(-c2ccccc2)cc1)c1ncc(-c2ccccc2Cl)[nH]1 (stereo unspecified)	/	.	/	/	/	/	/	/
COC(=O)[C@]12CCCCC=C1N(Cc1cccc3ccccc13)C(=O)[C@H](CC(=O)NCc1cccc(C(F)(F)F)c1)C2	/	.	/	/	/	/	/	/
COc1ccc(NC(=O)c2cc(C)nc3ccccc23)cc1S(=O)(=O)N1CCOCC1	.	.	.	.	.	/	/	/
CC(C)NC(=O)N(C)C[C@H]1OCCCC[C@H](C)Oc2ccc(NS(=O)(=O)c3ccccc3)cc2C(=O)N([C@H](C)CO)C[C@H]1C	/	.	/	/	/	/	/	/
Cc1cc(NC(=O)Nc2cccc(Cl)c2)n(-c2ccccn2)n1	.	.	70	.	54	41	/	76
CCc1cc2cc3c(cc2nc1SCC(=O)N1CCN(C(=O)c2ccco2)CC1)OCO3	.	.	.	.	.	/	/	/
N#Cc1ccc(C(C(=O)NC2CCCCC2)n2c(=O)c(-c3ccccc3)nc3ccccc32)cc1 (stereo unspecified)	/	.	/	/	/	/	/	/
CCCCc1c(-c2ccccc2OC)ncn1CCc1ccccc1	/	.	/	/	/	/	/	/
COc1ccc(-n2[nH]c3c(cnc4ccccc43)c2=O)cc1	/	.	/	/	/	/	/	/
FC(F)(F)c1ccccc1/C=N/n1c(C2CCCCC2)n[nH]c1=S	.	.	51	.	48	33	/	51
Cn1nnc(NC(=S)NC(=O)c2cccc3ccccc23)n1	.	.	57	.	53	.	/	.
COc1ccc(Cc2c(-c3cccc(Cl)c3)nc3ccc(Cl)cn23)c(C)c1	/	.	/	/	/	/	/	/
COc1ccc(O)c(C(=O)c2cnn(S(=O)(=O)c3ccc(C)cc3)c2)c1	.	.	52	.	54	35	/	52
O=C(c1ccc([N+](=O)[O-])o1)N1CCc2ccccc21	67	.	77	.	65	77	79	86
CCc1nc2c(OCc3ccc(C(=O)N(C)C)cc3)cccn2c1N(C)C(=O)Nc1ccccc1OC	/	.	/	/	/	/	/	/

Screens as filed in PubChem BioAssay.
